From PubChem BioAssay (NCATS)
Several values for one entry are separate records, joined by “and”; a condition that tells them apart may be missing. Equal entries are not always repeated. Records with an inconclusive call do not appear. Where a call stands in place of a potency, no number is given. Activity calls are given as the source filed them. Unless noted, calls come from the whole dose curve; as a rule, active = well fitted curve in the direction sought with a large enough effect; inconclusive = small, poorly fitted or top-dose-only effect, or another doubt; inactive = no such curve, though single readings can be large; an effect the other way counts as inactive or inconclusive. Bridge positions count the residues as written; N and C are the ends. Square brackets hold non-standard residues; d marks the D form. Peptide text beside a SMILES is read from it. * marks the point of attachment. Octanoyl(6-Me) = CCC(C)CCCCC(=O)*; Dab = NCC[CH](N)C(=O)O

Columns and labels:
[1] = system: W2; test: qHTS profiling for inhibitors of Plasmodium falciparum proliferation (AID 504749); note: nearly all actives have a fitted effect of over 60% in size; note: potency is the fitted concentration of half-maximal effect; settings: P. falciparum in erythrocytes, SYBR Green DNA, 72 h; series mostly up to 28.7 µM
Procedure, shortened: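 Three-day growth assay of blood-stage parasites in erythrocytes (0.3% parasitemia, 2.5% hematocrit) at 37 C, 5% CO2, quantified by SYBR Green DNA staining after overnight detergent lysis.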

[2] = Cellular Toxicity (caspase-3) N2a (AID 665);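 note: compound exposure lasted 16 h at 37 °C before readout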
Procedure, shortened: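 Plated mouse neuroblastoma N2a cells received titrated compounds for 16 h in complete medium. Caspase activity was then detected with a peptide-aminoluciferin luminescent reagent.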

[3] = Cellular Toxicity (caspase-3) NIH 3T3 (AID 666);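 note: caspase signal read after 16 h compound exposure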
Procedure, shortened: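 Concentration-response qHTS in NIH 3T3 mouse fibroblasts scores caspase-3/7 activation as rising luminescence after 16 hr compound exposure. Signals are scaled between DMSO-only and 100 uM tamoxifen.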

[4] = Cell Viability - LYMP2-001 (AID 921);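 note: cells exposed to compound for 24 h at 37 °C; nearly all actives have a fitted effect of over 70% in size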
Procedure, shortened: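 CellTiter-Glo luminescence (intracellular ATP) after 24 hr compound exposure at 37 C, 2500 lymphoblastoid cells/well in complete medium. AC50 fitted with standard Hill equation; tetraoctylammonium bromide positive control.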

[5] = Cell Viability - LYMP1-002 - Assay at 16 hr (AID 948)
Procedure, shortened: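 LYMP1-002 human lymphoblastoid cells, 2500/well; 5 hr 37 C; cpd 16 hr 37 C; CellTiter-Glo 30 min RT; luminescence (ATP). Concentration-response, Hill-fit AC50. Pos ctrl tetraoctylammonium bromide.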

[6] = Cell Viability - LYMP1-003 - Assay at 24 hr (AID 963)
Procedure, shortened: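 Acute toxicity in LYMP1-003 lymphoblastoid cells: 24 hr compound treatment at 37 C, ATP measured with CellTiter-Glo after 30 min at room temperature. AC50 derived by fitting the Hill equation to qHTS titrations.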

[7] = Cell Viability - LYMP2-015 (AID 971);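 note: cells exposed to compound for 24 h; nearly all actives have a fitted effect of over 55% in size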
Procedure, shortened: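 Acute toxicity was scored as a concentration-dependent drop in intracellular ATP in lymphoblastoid cells after 24 hr compound exposure in complete medium. Detection used CellTiter-Glo luciferase luminescence.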

[8] = Cell Viability - LYMP2-019 (AID 973);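 note: cells exposed to compound for 24 h at 37 °C; nearly all actives have a fitted effect of over 55% in size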
Procedure, shortened: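 Cells plated at 2500/well and allowed 5 hr at 37 C before compound addition. After 24 hr incubation, CellTiter-Glo reagent was added, plates sat 30 min at room temperature, and luminescence was recorded.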

[9] = Cell Viability - LYMP2-021 (AID 974);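 note: compound exposure lasts 24 hours at 37 °C; nearly all actives have a fitted effect of over 55% in size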
Procedure, shortened: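 Concentration-response cytotoxicity in a human lymphoblastoid line: 24 hr treatment at 37 C in complete culture medium, tetraoctylammonium bromide as positive control, luminescent ATP quantitation as viability measure.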

[10] = Cell Viability - LYMP2-025 (AID 976);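 note: cells exposed to compound for 24 h at 37 °C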
Procedure, shortened: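 In qHTS format, LYMP2-025 lymphoblastoid cells in complete culture medium received compound for 24 hr; ATP-based CellTiter-Glo signal gave viability, with AC50 derived by Hill equation.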

[11] = Cell Viability - LYMP2-014 (AID 983);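 note: cells exposed to compound for 24 h at 37 °C; nearly all actives have a fitted effect of over 50% in size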
Procedure, shortened: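 Decrease in intracellular ATP after 24 hr treatment at 37 C, measured by luciferase luminescence, indicated cytotoxicity. Concentration-response data were fitted with the standard Hill equation to give AC50.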

[12] = Cell Viability - LYMP2-026 (AID 989);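 note: cells exposed to compound for 24 h at 37 °C; nearly all actives have a fitted effect of over 50% in size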
Procedure, shortened: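 Concentration-dependent loss of intracellular ATP in human lymphoblastoid cells after 24 hr at 37 C, quantified by luciferase luminescence. AC50 derived from standard Hill equation.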

[13] = Cell Viability - LYMP1-002 - Assay at 24 hr (AID 993)
Procedure, shortened: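 qHTS, LYMP1-002 lymphoblastoid, 24 h cpd, 37 C, CellTiter-Glo ATP luminescence; AC50 via Hill eq.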

[14] = Cell Viability - LYMP1-002 - Assay at 40 hr (AID 994); note: nearly all actives have a fitted effect of over 60% in size
Procedure, shortened: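 Viability in the human lymphoblastoid line was measured as intracellular ATP via CellTiter-Glo after 40 hr compound exposure. Tetraoctylammonium bromide served as positive control.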

[15] = qHTS assay for small molecule agonists of retinoid X receptor alpha signaling (AID 588544; calls by dose curve); settings: HEK293T RXRa-UAS-bla, beta-lactamase reporter, 18 h; 530 nm emission
[16] = molecular target: Retinoic acid receptor RXR-alpha (Homo sapiens) (UniProt P19793); test: as above
[17] = molecular target: Thyroid hormone receptor beta (Homo sapiens) (UniProt P10828); test: qHTS assay for small molecule antagonists of thyroid hormone receptor beta signaling (AID 588547; active = well fitted inhibition curve with a large enough effect in the signal ratio, with a control signal flat, not every such curve was filed as active; the % refers to the signal ratio;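 note: cells stimulated with 0.4 nM T3 agonist during compound exposure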); settings: TR-UAS-bla HEK293, beta-lactamase ratio, antagonist mode, 18 h
Procedure, shortened: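 Inhibition of T3-driven (0.4nM final) beta-lactamase reporter activity was measured over 0.59 nM to 92 uM compound after 18 h at 37 C. The cells were GripTite HEK293 TR-UAS-bla in charcoal/dextran-stripped serum, with CCF4 ratio read-out and IC50 from Hill fits.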

[18] = qHTS assay for small molecule activators of the p53 signaling pathway (AID 651743; active = well fitted activation curve with a large enough effect in the signal ratio, not every such curve was filed as active; the % refers to the signal ratio; note: potency is the fitted concentration of half-maximal effect); settings: HCT-116 p53RE-bla, beta-lactamase FRET ratio, 16 h; activation: stronger effect = higher value
Procedure, shortened: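 Screen for p53 pathway agonists uses stably transfected p53RE-bla HCT-116 cells, 4,000 per well, treated 16 h at 37 C with compounds in DMSO.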

[19] = qHTS assay for small molecule antagonists of the retinoid-related orphan receptor gamma (ROR-gamma) signaling pathway - cell viability counter screen (AID 720652; active = well fitted curve in the direction sought with a large enough effect in the repeat runs; an effect the other way counts as inactive or inconclusive;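 note: CHO reporter cells with doxycycline-induced ROR-gamma expression; compound exposure lasted 16 hr before ATP read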)
Procedure, shortened: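 Cytotoxicity is quantified via intracellular ATP (CellTiter-Glo luminescence) in doxycycline-induced CHO ROR response element-luciferase reporter cells treated with compound for 16 hr at 37 C, 5% CO2.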

[20] = molecular target: Peroxisome proliferator-activated receptor gamma (Homo sapiens) (UniProt P37231); test: qHTS assay for small molecule antagonists of peroxisome proliferator-activated receptor gamma signaling (AID 588537; active = well fitted inhibition curve with a large enough effect in the signal ratio, with a control signal flat, not every such curve was filed as active; the % refers to the signal ratio;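 note: reporter cells co-stimulated with 50 nM rosiglitazone agonist during compound treatment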)
Procedure, shortened: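 Inhibitors of agonist-stimulated UAS-bla reporter activity were sought in HEK293 cells; rosiglitazone (50 nM) defined full signal and DMSO baseline. Curves fitted to Hill model gave IC50 and efficacy.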

Chain of Peroxisome proliferator-activated receptor gamma (Homo sapiens) (P37231 whole entry, looked up): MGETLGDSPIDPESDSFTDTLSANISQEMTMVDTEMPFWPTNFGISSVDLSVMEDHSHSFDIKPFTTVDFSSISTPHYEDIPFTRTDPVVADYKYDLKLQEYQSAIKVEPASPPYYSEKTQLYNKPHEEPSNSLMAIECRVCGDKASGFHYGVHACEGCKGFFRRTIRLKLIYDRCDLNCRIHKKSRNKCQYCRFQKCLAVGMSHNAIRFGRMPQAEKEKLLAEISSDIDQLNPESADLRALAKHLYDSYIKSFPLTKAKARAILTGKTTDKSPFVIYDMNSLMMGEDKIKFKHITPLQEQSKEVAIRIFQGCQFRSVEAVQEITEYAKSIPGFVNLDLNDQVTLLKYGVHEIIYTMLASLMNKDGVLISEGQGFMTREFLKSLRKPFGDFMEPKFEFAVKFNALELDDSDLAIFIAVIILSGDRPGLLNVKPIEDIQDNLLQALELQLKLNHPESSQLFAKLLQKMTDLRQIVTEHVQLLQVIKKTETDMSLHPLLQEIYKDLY
Chain of Thyroid hormone receptor beta (Homo sapiens) (P10828 whole entry, looked up): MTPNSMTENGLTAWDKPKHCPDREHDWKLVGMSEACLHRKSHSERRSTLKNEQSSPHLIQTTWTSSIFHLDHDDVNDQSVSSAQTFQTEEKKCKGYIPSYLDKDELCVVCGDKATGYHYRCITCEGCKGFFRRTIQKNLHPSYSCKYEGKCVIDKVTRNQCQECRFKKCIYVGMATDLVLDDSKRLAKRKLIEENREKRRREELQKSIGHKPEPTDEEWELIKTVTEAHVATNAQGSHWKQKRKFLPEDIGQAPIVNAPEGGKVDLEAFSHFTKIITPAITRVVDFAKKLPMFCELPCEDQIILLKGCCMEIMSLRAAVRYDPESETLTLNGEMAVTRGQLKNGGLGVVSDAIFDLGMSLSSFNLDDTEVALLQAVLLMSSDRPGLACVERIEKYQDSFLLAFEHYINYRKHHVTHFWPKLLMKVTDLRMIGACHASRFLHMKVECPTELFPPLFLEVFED
Chain of Retinoic acid receptor RXR-alpha (Homo sapiens) (P19793 whole entry, looked up): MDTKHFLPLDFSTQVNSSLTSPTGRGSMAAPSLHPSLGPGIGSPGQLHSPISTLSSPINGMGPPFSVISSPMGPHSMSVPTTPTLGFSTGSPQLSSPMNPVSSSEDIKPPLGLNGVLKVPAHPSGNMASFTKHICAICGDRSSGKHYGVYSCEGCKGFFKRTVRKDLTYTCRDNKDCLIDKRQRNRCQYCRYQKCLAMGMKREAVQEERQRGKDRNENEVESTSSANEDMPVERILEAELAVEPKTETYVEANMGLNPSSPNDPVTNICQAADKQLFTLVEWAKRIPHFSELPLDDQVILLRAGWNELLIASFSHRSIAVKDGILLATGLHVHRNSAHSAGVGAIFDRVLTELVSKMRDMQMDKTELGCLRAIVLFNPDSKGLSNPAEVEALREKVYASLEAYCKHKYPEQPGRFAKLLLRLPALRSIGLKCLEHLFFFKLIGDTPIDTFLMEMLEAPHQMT

CCN1/C(=C/C=C/C=C/c2sc3ccccc3[n+]2CC)Sc2ccccc21
Potency [1]: 1510 nM (active)

O[C@@H]([C@H](O)[C@@H](O)CBr)[C@@H](O)CBr
outcome [2]: inactive | outcome [3]: inactive | Potency [4]: inactive | Potency [5]: inactive | Potency [6]: inactive | Potency [7]: inactive | Potency [8]: inactive | Potency [9]: inactive | Potency [10]: inactive | Potency [11]: inactive | Potency [12]: inactive | Potency [13]: inactive | Potency [14]: inactive | max response [15]: -11.8% | outcome [16]: inactive | activity change % (negative = inhibition) [17]: -6.77% (inactive) | activation [18]: 4.39% (inactive) | Potency [19]: inactive

CC1CCC(C(C)C)C(OC(=O)c2ccccc2O)C1 (centres undefined)
Potency [1]: inactive

O=NCc1ccc([N+](=O)[O-])o1
Potency [1]: 6010 nM (active)

Cc1cccc(O)c1
outcome [20]: inactive | activity change % (negative = inhibition) [17]: -9.11% (inactive) and -4.09% (inactive) | activation [18]: -5.47% (inactive) and -2.85% (inactive)

CO/N=C(/C(=O)N[C@@H]1C(=O)N2C(C(=O)O)=CCS[C@H]12)c1csc(N)n1
Potency [1]: inactive

O=S(=O)(O)c1ccccc1
outcome [2]: inactive | outcome [3]: inactive | Potency [4]: inactive | Potency [5]: inactive | Potency [6]: inactive | Potency [7]: inactive | Potency [8]: inactive | Potency [9]: inactive | Potency [10]: inactive | Potency [11]: inactive | Potency [12]: inactive | Potency [13]: inactive | Potency [14]: inactive | outcome [20]: inactive | max response [15]: 0.332% | outcome [16]: inactive | Potency [19]: inactive

O=C1CCc2ccccc2O1
outcome [2]: inactive | outcome [3]: inactive | Potency [4]: inactive | Potency [5]: inactive | Potency [6]: inactive | Potency [7]: inactive | Potency [8]: inactive | Potency [9]: inactive | Potency [10]: inactive | Potency [11]: inactive | Potency [12]: inactive | Potency [13]: inactive | Potency [14]: inactive | outcome [20]: inactive | max response [15]: -3.26% | outcome [16]: inactive | activity change % (negative = inhibition) [17]: -1.36% (inactive) | activation [18]: -0.942% (inactive) | Potency [19]: inactive

Cc1cc(CC(C)CC(C)(C)C)n(O)c(=O)c1 (centres undefined)
Potency [1]: 2130 nM (active)

CC1(C)S[C@@H]2[C@H](NC(=O)COc3ccccc3)C(=O)N2[C@H]1C(=O)O
outcome [20]: inactive | max response [15]: -5.75% | outcome [16]: inactive | activation [18]: -0.552% (inactive) | Potency [1]: inactive

CCC(C)CCCCC(=O)NC(CCN)C(=O)NC(C(=O)NC(CCN)C(=O)NC1CCNC(=O)C(C(C)O)NC(=O)C(CCN)NC(=O)C(CCN)NC(=O)C(CC(C)C)NC(=O)C(Cc2ccccc2)NC(=O)C(CCN)NC1=O)C(C)O (centres undefined) ({Octanoyl(6-Me)}-[Dab]T[Dab][Dab][Dab]FL[Dab][Dab]T; lactam 4-C; configuration not given here)
Potency [1]: inactive

c1ccc2scnc2c1
outcome [2]: inactive | outcome [3]: inactive | Potency [4]: inactive | Potency [5]: inactive | Potency [6]: inactive | Potency [7]: inactive | Potency [8]: inactive | Potency [9]: inactive | Potency [10]: inactive | Potency [11]: inactive | Potency [12]: inactive | Potency [13]: inactive | Potency [14]: inactive | outcome [20]: inactive | max response [15]: -4.98% | outcome [16]: inactive | activity change % (negative = inhibition) [17]: 10.2% (inactive) | activation [18]: 0.66% (inactive) | Potency [19]: inactive

O=C(O)c1ccccc1C(c1ccc(O)cc1)c1ccc(O)cc1
outcome [2]: inactive | outcome [3]: inactive | Potency [4]: inactive | Potency [5]: inactive | Potency [6]: inactive | Potency [7]: inactive | Potency [8]: inactive | Potency [9]: inactive | Potency [10]: inactive | Potency [11]: inactive | Potency [12]: inactive | Potency [13]: inactive | Potency [14]: inactive | outcome [20]: inactive | max response [15]: -8.41% and -22.6% | outcome [16]: inactive | activity change % (negative = inhibition) [17]: 4.41% (inactive) and 9.59% (inactive) | Potency [19]: inactive

Nc1nc(Cl)nc2c1ncn2C1CC(O)C(CO)O1 (centres undefined)
Potency [1]: inactive

CO[C@@H]1[C@@H](OC2OC(C)C(OC3CC(C)(O)C(OC(=O)CC(C)C)C(C)O3)C(N(C)C)C2O)[C@@H](CC=O)C[C@@H](C)C(=O)/C=C\C2O[C@H]2C[C@@H](C)OC(=O)C[C@H]1OC(C)=O (some centres undefined)
Potency [1]: 1690 nM (active)

COc1c2ccoc2cc2oc(=O)ccc12
outcome [2]: inactive | outcome [3]: inactive | Potency [4]: inactive | Potency [5]: inactive | Potency [6]: inactive | Potency [7]: inactive | Potency [8]: inactive | Potency [9]: inactive | Potency [10]: inactive | Potency [11]: inactive | Potency [12]: inactive | Potency [13]: inactive | Potency [14]: inactive | outcome [20]: inactive | activity change % (negative = inhibition) [17]: 16.2% (inactive) | activation [18]: 6.05% (inactive) | Potency [19]: inactive

S=C1NC=NC2N=CNC12 (centres undefined)
outcome [3]: inactive | Potency [4]: inactive | Potency [7]: inactive | Potency [18]: 10000 nM (active) | Potency [1]: inactive
